Results taken from the supplement of paper PMC6555819.

Tests used:
Test in all cases: PBM binding z-score (relative to random genomic background probes); higher = stronger binding; sequences stand for … in GC…GCGATTGACAGCGTAGAATGAAGG
[1] = tested on: RARb homodimer (NR concentration 270 nM)
In short: (§1)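 Binding buffer was PBS pH 7.4 with 2% milk, 0.02% Triton X-100, 1 mM DTT, 0.2 mg/mL BSA and 0.4 mg/ml salmon testes DNA. In it, ligand-free nuclear receptor dimers were incubated 1 h on custom Agilent 4×180K protein-binding microarrays carrying double-stranded probes. Antibodies against each partner (one per run) detected binding, and z-scores were calculated against random background probes after regression normalization of scanned fluorescence.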

[2] = tested on: RARg:RXRa (NR concentration 270 nM, RXRa partner concentration 90 nM)
In short: as §1

[3] = tested on: RARg homodimer (NR concentration 270 nM)
In short: as §1

[4] = tested on: RXRa DBDmut IVT, anti-RXR (DBD mutation: RXRa K156A/R161A, NR concentration 90 nM)
In short: as §1

[5] = tested on: RXRa homodimer (NR concentration 180 nM)
In short: as §1

[6] = tested on: THRa:RXRa (NR concentration 90 nM, RXRa partner concentration 90 nM)
In short: as §1

[7] = tested on: THRa homodimer (NR concentration 90 nM)
In short: as §1

[8] = tested on: VDR:RXRa (NR concentration 270 nM, RXRa partner concentration 90 nM)
In short: as §1

[9] = tested on: VDR homodimer (NR concentration 270 nM)
In short: as §1

Row | Sequence | PBM binding z-score [1] | PBM binding z-score [2] | PBM binding z-score [3] | PBM binding z-score [4] | PBM binding z-score [5] | PBM binding z-score [6] | PBM binding z-score [7] | PBM binding z-score [8] | PBM binding z-score [9]
1 | ATCTCTAGGTAAAGTTGAGTGAAAGATCGATAGA | -0.112 | 0.406 | 0.593 | -0.00419 | 0.495 | 0.689 | -0.246 | 0.152 | 0.103
2 | CGTCCAAGGTCAGAGAGGTCGGTGAATGCCGAGT | 4.09 | 4.84 | 5.91 | 2.7 | 3.93 | 3.66 | 1.38 | 6.24 | 3.09
3 | CCTACTGGCCCATCAGGTCATTGATATCAACGTT | 2.36 | 1.72 | 1.54 | 0.0636 | 1.13 | 3.29 | 3.04 | 1.78 | 1.9
4 | CGTCCAAGGTCATAGGTCAGTGAAGAGATGACGG | 4.84 | 6.97 | 6.86 | 3.61 | 8.18 | 4.31 | 2.65 | 5.32 | 3.51
5 | CCAGACAGGTGAAACGTAACTCAGTCTGGTACGC | 0.0638 | 0.203 | 0.432 | 0.0553 | 0.53 | -0.118 | -0.567 | -0.217 | -0.448
6 | CCGACTGGGCCAAAGGTTACCATACTCAGTACGA | 2.31 | 2.84 | 1.45 | 0.18 | 3.2 | 1.56 | 0.0942 | 1.21 | -0.0479
7 | AGTCAAAGTTCAGGACGAGGAAACGTAAAGCACG | 2.85 | 4.29 | 4.75 | 2.81 | 3.17 | 2.42 | 0.288 | 2.2 | 1.64
8 | AGAACGAGGGTACGCTGAGTTGATAGCAGAGTAG | -0.336 | 0.424 | 0.303 | 0.994 | 0.16 | 0.2 | -0.484 | 1.15 | 2.14
9 | TCTTGTAGATCCAAGGTTAAGAAAGCCGAAGCCT | 0.743 | 0.336 | 0.0629 | 0.928 | 1.13 | 1.27 | 0.204 | 0.448 | 0.0451
10 | CAAACTAGGTCACCGGACGGTCAAAGTCCGCATG | 4.41 | 6.71 | 6.04 | 1.41 | 4.05 | 3.5 | 1.73 | 3.59 | 1.1
11 | CTCGATAGGTCGTGCTCAGGTGAGTATACCAAAC | 1.07 | 2.26 | 1.2 | 0.506 | 1.29 | 2.86 | 0.582 | 0.637 | 0.0382
12 | TGAATGAGGTTATAAGATCCGGGAACGTTGCAAA | 0.199 | 1.19 | 0.881 | 0.792 | 1.78 | 1.7 | 0.151 | 0.946 | 0.411
13 | TCTGCTATGTCAGTTGGTCAGCTAACGAGCTGCC | 0.0404 | -0.0925 | -0.134 | 0.0834 | -0.0847 | -0.538 | -1.16 | -0.176 | -0.982
14 | CCTAGCAGGCCAATCTGGGTAACTCAAGGCTTGA | -0.251 | -0.429 | -0.124 | 0.0487 | -0.515 | 1.86 | -0.653 | -0.773 | -0.997
15 | ATCGAAAGGTCGACTAGGTGAGTATACACCGTTT | 2.66 | 4.11 | 3.91 | 0.992 | 4.12 | 2.86 | 0.0406 | 3.25 | 1.09
16 | CCCACTGGGGCAAGGTTACCATAACGCACAGCCA | 1.4 | 1.18 | 1.2 | -1.3 | 1.09 | 1.23 | 0.178 | 0.132 | -0.227
17 | GCTAGCAGGCCATTTGGGTCACTCACTGACGGGC | 1.96 | 0.722 | 1.04 | 0.199 | 0.604 | 1.73 | 0.972 | 0.766 | 0.0479
18 | GGAACGAGGGCATTCGAGTTGATAGCCTGGCGAT | 0.74 | 0.929 | 1.41 | 3.31 | 0.739 | 3.25 | -0.752 | 3.37 | 3.28
19 | ACTAGCAGGGCAAGTTTGGGTCACTCAAACAAAG | 2.59 | 3.35 | 2.64 | 0.437 | 1.38 | 3.17 | 1.08 | 1.32 | 0.258
20 | CCTCGGAGGACAACTGGAGGTCAGAGCTGCCAGA | 3.7 | 4.12 | 4.11 | 0.362 | 2.22 | 2.7 | 1.3 | 2.08 | 1.48
21 | ATCGAAAGGTCGACGAGGTGGGTATACACCGTTT | 2.71 | 4.03 | 3.85 | 0.746 | 4.17 | 2.51 | -0.214 | 4.34 | 0.638
22 | TCTTGTAGATCAATAGAGGTTAAGCAAGTGCGCT | 1.25 | 0.719 | 0.343 | 0.564 | 1.32 | 2.68 | -0.555 | 2.4 | 0.376
23 | CAAACTAGGTCAAGGTCAAAGCCGGTTTGTGCCA | 5.03 | 6.1 | 6.74 | 2.67 | 5.67 | 4.39 | 3.5 | 4.95 | 3.55
24 | TCCTGTAGATCAAGCAGGTTAAGAAAGCCTGAGT | 0.0843 | -0.142 | -0.295 | 0.428 | 0.45 | 0.254 | -0.566 | 0.503 | 0.241
25 | GGAACGATGGCAAGTTGATAGCAGAGTTTGATGG | -0.624 | -0.353 | -0.158 | -0.0368 | -0.123 | -0.797 | -0.814 | -0.469 | 0.0604
26 | TCTATTAGTTGAAGGGCGACCGACGAGTCCGTTT | 0.596 | 0.105 | -0.00665 | 1.84 | 0.439 | 0.0101 | 0.203 | 0.925 | 1.32

Row | Sequence | PBM binding z-score [1] | PBM binding z-score [2] | PBM binding z-score [3] | PBM binding z-score [4] | PBM binding z-score [5] | PBM binding z-score [6] | PBM binding z-score [7] | PBM binding z-score [8] | PBM binding z-score [9]
27 | CAAACTAGGTCACAGAGATCAAAGTCCGTGCGTA | 3.1 | 4.52 | 4.87 | 1.59 | 3.84 | 3.28 | 1.27 | 4.39 | 0.964
28 | CCTAGTTGGTCAGGAGGTGACACACCGGATATGA | 1.48 | 1.12 | 1.22 | -0.691 | 0.768 | 1.18 | 0.64 | 0.277 | 0.232
29 | TCTGCTAGGTCAACGATGGTCAGGTAATCTGCTA | 3.36 | 4.2 | 5.52 | 1.12 | 3.11 | 3.09 | 1.34 | 1.78 | -0.177
30 | TCTTGTAGATCAGCAGGTTAAGAGAGCTGGCCAA | -0.156 | -0.1 | -0.407 | 0.292 | 0.367 | -0.0987 | -0.325 | 0.132 | -0.364
31 | GCTTACTGGTCAAAGGTTATAGCATGAATAGAAT | 1.78 | 3.91 | 1.68 | 0.714 | 4.35 | 1.87 | -0.137 | 2.42 | 0.435
32 | ACTAGTTGGTCAGCTAAGGTCACACACAATTCGG | 4.54 | 4.33 | 4.53 | 1.25 | 4.2 | 5.21 | 5.38 | 3.99 | 2.63
33 | TCGCCTAGGTCATGCGGGCCAGTATAGTGTCGGC | 3.2 | 3.96 | 4.3 | 1.28 | 2.9 | 3.29 | 1.43 | 3.04 | 0.82
34 | AGTCAAAGTTCATCTAGGTAACGGAAGATATGCT | 4.04 | 5.6 | 6.13 | 4.58 | 4.85 | 3.33 | 0.388 | 4.95 | 5.59
35 | TCTTGTAGATCAATAGAGGTTAAGGAAGTGCGCT | 1.1 | 0.898 | 0.454 | 0.775 | 1.61 | 2.38 | -0.179 | 1.77 | 0.208
36 | GCTCGGAGGACAAGGTCAGATCTTTGTCCGTAGA | 3.06 | 3.19 | 3.28 | 0.628 | 2.46 | 3.17 | 1.58 | 1.61 | 0.872
37 | ACTAGCAGGCCAAGTTTGGGTTACTCAAACAAAG | 0.5 | 0.339 | 0.295 | -0.22 | -0.21 | 0.547 | -0.383 | -0.254 | -0.21
38 | GCTGCTAGGTCAGGTTGGCCAGCTAACGGGTACG | 2.23 | 2.48 | 3.46 | -0.0229 | 0.917 | 1.46 | 0.0199 | 0.052 | 0.0457
39 | GCGACTGGGGCATAAGCAGGTTACCATAACTTAA | 0.55 | 0.617 | 0.393 | 0.0117 | 0.39 | 0.914 | -0.368 | -0.0344 | -0.246
40 | GGATATAGGTAATACAAGGTGAAAGTCCGATTGT | 1.38 | 0.879 | 0.935 | 0.283 | 0.977 | 4.46 | 1.64 | 0.64 | 0.913
41 | TATAGAGGGTCAAAGGCCAGAGTACGAATGTCGA | 3.3 | 4.91 | 4.91 | 2.16 | 6.11 | 2.39 | -0.0967 | 3.83 | 1.73
42 | AGAACGAGGGCAATGAGTCGATAGCACGGGTGGC | 0.763 | 1.02 | 1.4 | 1.75 | 0.683 | 0.527 | -0.542 | 2.39 | 1.17
43 | TCTTATAGATCAAGCAGGTTAAGAAAGCCTGAGT | 0.27 | 0.242 | 0.136 | 1.03 | 0.704 | 0.558 | -0.379 | 0.894 | 0.389
44 | CGTCCAAGGACAAGGTCAGTGAAAGAGACTCGAA | 3.32 | 3.17 | 3.98 | 1.46 | 2.22 | 3.63 | 2.39 | 1.54 | 0.725
45 | AGAATGAGGTTATCCGTAGATCAGGGAAGAAAGT | 0.958 | 2.14 | 1.08 | 1.82 | 2.29 | 2.33 | 0.663 | 1.44 | 0.958
46 | TAGCCTAGGTCATGGGCCAGTATACCACGCGAAC | 2.71 | 4.27 | 4.78 | 0.316 | 3.57 | 2.93 | 1.3 | 1.97 | 0.506
47 | CAAACTAGGTCAAGGTCCAAGTCGGTTTGTGCCA | 3.59 | 3.87 | 5.33 | 1.76 | 3 | 3.18 | 1.67 | 2.18 | 1.7
48 | AATACAGGTTCATCGTAGGCCAGAGTACGCACAG | 1.46 | 2.54 | 1.39 | 4.66 | 3.17 | 3.66 | 0.0172 | 4.6 | 5.45
49 | CCAGACAGGTGAGAAGGTAACTCCGCCTCGATTA | 0.57 | 0.45 | 0.417 | -0.0199 | 0.0477 | 0.0136 | 0.252 | -0.335 | -0.0348
50 | CCGACTGGGGCAAGGTTACAATAACGCACAGCCA | 1.47 | 1.1 | 1.24 | -0.315 | 1.27 | 1.09 | -0.205 | 0.055 | 0.439
51 | TCGAGTAGGTTCGTCGGGGCATTCAGCCAACATA | 0.49 | 0.1 | -0.361 | 2.31 | 0.365 | 0.871 | 0.192 | 1.79 | 2.33
52 | ACTAGCAGGGCAAGGGTCACTCAAGATTAGTCCG | 3.73 | 4.34 | 3.78 | 0.379 | 4.53 | 2.73 | -0.1 | 2.95 | 1.17
